Source: PubChem (National Center for Advancing Translational Sciences (NCATS))
The full list was thinned out, with hits kept by preference.
DT40 TDP1 no CPT = qHTS for Inhibitors of human tyrosyl-DNA phosphodiesterase 1 (TDP1): qHTS in cells in absence of CPT | DT40 Tdp1-/- hTDP1 cells, no CPT, ATP luminescence, 48 h | Potency, µM (titrated, usually from 46.2 µM), for the others: at the highest dose activity change, negative = growth inhibition, usual class: inhibitors | 420,000 tested, 15% active; further: potency means the concentration at half of the fitted maximal effect; nearly all actives have a fitted effect of over 55% in size
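No-CPT arm: Tdp1-/-;hTDP1 DT40 cells (400/well) plus compounds, incubated ≥48 hr at 37 °C. Readout CellTiter-Glo luminescence.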
TDP1 cell CPT = DT40-hTDP1 cell growth loss with CPT | Potency, µM (doses to about 46.2 µM), for inactives: at the highest dose activity change, negative = growth inhibition, usual class: inhibitors | 420,000 tested, 12% active | chicken DT40 Tdp1-/-;hTDP1 cells + 20 nM CPT, ATP luminescence, 48 h; further: potency means the concentration at half of the fitted maximal effect; nearly all actives have a fitted effect of over 55% in size
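Cell growth measured by CellTiter-Glo luminescence after a minimum 48 h, 37 C compound exposure with 20 nM CPT in Tdp1-knockout DT40 cells stably expressing hTDP1, seeded 400/well; qHTS titration format.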
IL1B secr inh = inhibitors of inflammasome signaling (IL-1 beta secretion). THP-1 LPS/ATP IL-1B secretion, AlphaLISA, 16 h; active compounds read low. activity change, % at 57.5 µM. 360,000 tested, 4.7% active. AID 743279; in the data active means activity change below about -50%; inconclusive means mostly about -30% to -49%
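Secreted IL-1B measured by AlphaLISA bead assay after 16 h compound exposure of THP-1 cells; compounds (final up to 57.5 uM) added 1 h before LPS (250 ng/mL) and ATP (1.25 mM) stimulation; lower signal means less secretion.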
ALOX12 inh = inhibitors of human 12S-lipoxygenase ALOX12 | 580,000 tested, 1.1% active | Potency, µM (series often up to 108 µM), for the others: top-dose activity change, negative = inhibition, hits mostly inhibitors | purified 12hLO, xylenol orange hydroperoxide absorbance; further: potency means the concentration at half of the fitted maximal effect
Target sequence (P18054 whole entry, looked up): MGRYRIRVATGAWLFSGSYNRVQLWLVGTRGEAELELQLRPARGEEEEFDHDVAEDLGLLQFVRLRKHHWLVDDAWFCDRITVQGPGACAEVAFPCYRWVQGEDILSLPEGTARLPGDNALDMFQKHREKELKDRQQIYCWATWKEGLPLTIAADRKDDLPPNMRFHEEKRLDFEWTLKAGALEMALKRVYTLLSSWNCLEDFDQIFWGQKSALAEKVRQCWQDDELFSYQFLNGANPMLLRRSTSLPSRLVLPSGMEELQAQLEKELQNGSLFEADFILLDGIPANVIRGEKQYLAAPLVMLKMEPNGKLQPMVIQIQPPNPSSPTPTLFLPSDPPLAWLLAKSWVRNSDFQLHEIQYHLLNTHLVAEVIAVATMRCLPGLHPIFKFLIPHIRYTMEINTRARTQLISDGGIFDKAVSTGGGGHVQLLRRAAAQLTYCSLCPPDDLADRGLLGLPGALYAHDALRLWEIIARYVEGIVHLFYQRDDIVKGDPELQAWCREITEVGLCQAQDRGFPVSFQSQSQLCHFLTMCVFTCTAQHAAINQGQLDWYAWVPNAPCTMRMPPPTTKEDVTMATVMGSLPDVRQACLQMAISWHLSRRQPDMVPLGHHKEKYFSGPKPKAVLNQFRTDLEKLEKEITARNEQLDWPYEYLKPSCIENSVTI
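Purified human 12hLO (150 nM final) in 25 mM Hepes, 0.01% Triton X-100, pH 7.0 was preincubated 15 min at room temperature with compound. Then 40 uM arachidonic acid was added, 30 min. Hydroperoxide was read by Fe-XO absorbance ratio 573/405 nm.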
HT1080NT lethal = kills 2HG-producing HT-1080-NT fibrosarcoma cells; 360,000 tested, 1.6% active; Potency, µM (doses to about 46.1 µM), for the others: at the highest dose activity, negative = less viability, most hits filed as cytotoxic; HT-1080-NT fibrosarcoma viability, CellTiter-Glo ATP luminescence, 48 h;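 further: NT is the 2HG producing partner of a matched IDH1 knockdown line; potency means the concentration at half of the fitted maximal effect; 0% = DMSO-treated cells and -100% = media-only wells without cells; nearly all actives have a fitted effect of over 55% in size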
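Toxicity toward the 2HG-producing NT line was scored as %Activity, normalised to DMSO and no-cell wells, from CellTiter-Glo luminescence after 48 hours' treatment.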
HT1080 IDH1KD tx = HT-1080 IDH1 knockdown cell toxicity (counter line); HT-1080 IDH1 knockdown viability, ATP luminescence, 48 h; Potency, µM (top dose mostly 46.1 µM), for the others: at the top dose activity, negative = toxicity, actives largely listed as cytotoxic; 360,000 tested, 2% active;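 further: potency means the concentration at half of the fitted maximal effect; 0% = DMSO wells and -100% = cell-free medium wells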
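HT-1080-IDH1KD cells (IDH1 knocked down), 750/well in RPMI with 5% FBS, treated with compound 48 h at 37 degrees C. Viability by CellTiter-Glo luminescence, normalised to DMSO and no-cell wells; concentration-response curves classed.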
* marks the source's active call; other numbers are inactive results; ? = inconclusive; · = no result shown; [ ] = another dose, or the depositor's remark. Unless noted, the call rests on the fitted dose curve; in most records, active means well fitted curve in the direction sought with a large enough effect; inconclusive means small, poorly fitted or top-dose-only effect, or another doubt; inactive means no such curve, though single readings can be large; an effect the other way counts as inactive or inconclusive. Unless noted, on the % scale 0 is the no-effect control and ±100 the full control effect.

SMILES	DT40 TDP1 no CPT	TDP1 cell CPT	IL1B secr inh	ALOX12 inh	HT1080NT lethal	HT1080 IDH1KD tx
COc1cccc(-c2csc(CN3CCCC(C)(NC(C)=O)C3)c2)c1 (stereo unspecified)	·	·	·	4%[176 µM]	·	·
COc1ccc(-n2nc3c(N4CCCC(C(=O)NCc5cccc(F)c5)C4)nnc(C)c3c2C)cc1 (stereo unspecified)	13µM*	8.2µM*	·	5%	·	·
Cc1ccc(CCSc2ccc(F)cc2)cn1	?	1%	-16	0%	16%	8%
CC(=O)c1cc(-c2ccc(F)cc2)n(CCC(=O)NCc2ccccc2C)c1C	?	16µM*	·	-29%	·	·
O=C(COc1ccc(Br)cc1)NCCCNC(=O)c1cccnc1	?	?	-12	0%	?	10µM*
COC(=O)C1=CN(c2ccccc2OC)C(N)=C(C#N)C1c1cccc([N+](=O)[O-])c1 (stereo unspecified)	1.3µM*	0.82µM*	55	?	2.3µM*	1.8µM*
Cn1c(=O)n(Cc2ccc(F)cc2)c(=O)c2c1nc1n2CCCN1Cc1ccccc1	23µM*	?	?	-2%	2%	-3%[9.24 µM]
O=C(NCc1nc2ccccc2[nH]1)C1=C[C@H](c2coc3ccccc3c2=O)C[C@H](OCCCCO)O1	?	21µM*	-26	39%	0%	-1%
O=C(CSc1n[nH]c(-c2ccccc2)n1)NCc1cccc(C(=O)O)c1	0%	10%	6	-15%	24%	18%
CC1C(=O)N(Cc2cn(Cc3ccco3)nn2)CCS(=O)(=O)N1Cc1ccc(-c2ccncc2)cc1 (stereo unspecified)	21µM*	?	6	-25%	2%	3%
CC(C)OC(=O)c1c(NS(=O)(=O)c2ccccc2)sc2c1CCCC2	5.2µM*	6.5µM*	0	-24%[57.4 µM]	-16%	?
O=C(CC1CC2CCC1C2)NCCc1ccccn1 (stereo unspecified)	·	·	·	15%	·	·
O=C(Nc1cccc(Cl)c1)Nc1cc(S(=O)(=O)N2CCOCC2)ccc1N1CCCC1	23µM*	15µM*	-60*	?	-11%	-2%
CCCCOC(=O)c1ccc(NC(=O)Cc2coc3ccc(C(C)C)cc23)cc1	23µM*	26µM*	·	-9%	·	·
Fc1ccc(/C=N/Nc2nc3ccccc3[nH]2)cc1F	?	?	?	-5%	-2%	-4%
O=C(CC1C(=O)N(c2ccccc2)C(=O)N1CCc1cccs1)Nc1ccc(Cl)cc1 (stereo unspecified)	?	21µM*	·	?	·	·
Cc1oc(-c2cccc(Br)c2)nc1CN1CCC(C(=O)NCCc2ccc(Cl)cc2)CC1	?	16%	·	-5%	·	·
CC(=O)Nc1ccccc1/C=C/c1ccc2c(C)cc(C)c(O)c2n1	16µM*	?	1	-14%	19%	19%
CCOc1ccc(CCNC(=O)CSc2nnnn2-c2ccccc2Cl)cc1OCC	·	·	·	-15%	·	·
COc1ccccc1-c1cc(C(F)(F)F)nc(S(=O)(=O)CCCC(=O)Nc2cc(OC)c(OC)c(OC)c2)n1	21µM*	?	·	?	·	·
O=C(Cn1nc(Cl)nc1Cl)c1ccc2c(c1)OCCO2	13µM*	5.2µM*	?	0%	-10%	0%
Cc1cc(NC(=O)C2CC2)sc1C(=O)NC(C)c1ccc(Cl)cc1 (stereo unspecified)	·	·	·	-15%	·	·
COC(=O)C1=CN(c2ccc(F)cc2)C(N)=C(C#N)C1c1ccccc1 (stereo unspecified)	21µM*	?	0	45µM*	-27%	?
CC(C)(C)OC(=O)NCCc1nnc(SCc2ccc(Cl)cc2)o1	-26%	0%	25	-8%	1%	1%
O=C1Nc2ccccc2/C1=C/c1csc(-c2ccccc2)n1	·	·	·	12%	·	·
